This note sets out measurements from the OligoGym collection.
Note: reference of the scale not given here.

For the first test, the target named is CYP4A22. Description: pooled miR-30 sensor sort-seq; sequence = guide strand. The settings on record: shRNA.
With ATTTCAACACAAGTCGTGCCAT, the sensor-assay potency score (higher = more potent) is -0.11.

Sequence TTCTGTAGTTGAGCCTTCCTCA returned a sensor-assay potency score (higher = more potent) of 0.294.

For the sequence TTGATCTTCTCCAGCTCCCCCT, the sensor-assay potency score (higher = more potent) is -0.672.

For TTGTCTGACAAGATGCTCCCAT, the sensor-assay potency score (higher = more potent) was found to be 0.46.

Turning to TTGGATCACTTGGTCTGTGTGC, the sensor-assay potency score (higher = more potent) was -0.603.

TTAATGCACATGGTGGTGTAGG: the sensor-assay potency score (higher = more potent) was -1.01.

With TTCCTGAATCCGTTGTAGCTCC, the sensor-assay potency score (higher = more potent) was -0.657.

Regarding TCCTTGTCTGACAAGATGCTCC, the sensor-assay potency score (higher = more potent) was -1.35.

For TGAGCTCTCTTCCAATGCCTGG, the sensor-assay potency score (higher = more potent) is -1.4.

Turning to TGGCCCTCAAACATGAACGTGT, the sensor-assay potency score (higher = more potent) was -0.767.

AATAAGGACAGGCACTTGGGAA: the sensor-assay potency score (higher = more potent) is -1.26.

For the sequence TAGGATCCATGGGATTTCGGGT, the sensor-assay potency score (higher = more potent) was -1.1.

The target in another test is CYP4V2. The description is as above. The settings on record: shRNA.
Turning to TTAGAACTCTGTAACCTGCCAC, the sensor-assay potency score (higher = more potent) came to 0.681.

Turning to TTTTGACCTATACAGTTCCTGG, the sensor-assay potency score (higher = more potent) was -1.19.

As to TTCTTCAGGTCTTCTACTGTAG, the sensor-assay potency score (higher = more potent) was -0.329.

Regarding TTCTTCTCGAATATCTTCATGA, the sensor-assay potency score (higher = more potent) is -0.54.

For TTCAACTTGATCCAGATGCCAT, the sensor-assay potency score (higher = more potent) is -0.613.

For the sequence TCAACTGTCCTTCTAGACCAAG, the sensor-assay potency score (higher = more potent) is -1.36.

As for TTCTAGACCAAGCTCTTCTCTT, the sensor-assay potency score (higher = more potent) was -0.575.

With TCATTCTATAAACTGCACGGAC, the sensor-assay potency score (higher = more potent) is -0.644.

On to ATATCTTCATGACTTAGCCTGT, for which the sensor-assay potency score (higher = more potent) is -0.479.

As to TTCTGGTTGGATTCTATCCAAA, the sensor-assay potency score (higher = more potent) was -1.62.

Turning to TAACACATTCCAGATACCGAAG, the sensor-assay potency score (higher = more potent) was -1.38.

A further test concerns the target CYSLTR1. The test is described as above. The settings on record: shRNA.
On to TTTAGTTTGATTGTCTTGTGGG, for which the sensor-assay potency score (higher = more potent) is 0.715.

For ATACCTACACACACAAACCTGG, the sensor-assay potency score (higher = more potent) was -0.207.

Take TTTCTGAATGTAGACAGCCTTT: the sensor-assay potency score (higher = more potent) was -1.15.

As for TTTTAGTTTGATTGTCTTGTGG, the sensor-assay potency score (higher = more potent) was -0.438.

In the case of TAGAAATGGAGAACTGGTCAAA, the sensor-assay potency score (higher = more potent) is -0.616.

Take TTGACATACAAAGCATAGGTGC: the sensor-assay potency score (higher = more potent) was -0.753.

For the sequence TAAATTAATCATGTATACTTGG, the sensor-assay potency score (higher = more potent) was -0.15.

Regarding TTTGTGAACATAATAGACCACA, the sensor-assay potency score (higher = more potent) is -0.314.

On to TAGAGGTTGACATACAAAGCAT, for which the sensor-assay potency score (higher = more potent) was -0.639.

TTAGTTTGATTGTCTTGTGGGG came in with a sensor-assay potency score (higher = more potent) of 0.0611.

With TGACACATAATGCAAGACCAAA, the sensor-assay potency score (higher = more potent) was -1.62.

The target in another test is CYTH1. Described as above. The settings on record: shRNA.
For the sequence TAGGAAACACTTGAGAACCAGG, the sensor-assay potency score (higher = more potent) was -0.778.

TTCTGCTATCTCATCCTTCAGC: the sensor-assay potency score (higher = more potent) was -0.329.

On to AACTTGGTCTTTATTGTCGGGG, for which the sensor-assay potency score (higher = more potent) was -0.623.

The sequence TACTTCTGCTATCTCATCCTTC registered a sensor-assay potency score (higher = more potent) of 0.117.

In the case of TTGTCAGTCAGAATGAACCAGC, the sensor-assay potency score (higher = more potent) was -0.752.

With TTTCATTAGCTACTTCTGCTAT, the sensor-assay potency score (higher = more potent) was -0.232.
